Growth data for seven molecules are collected here from PubChem BioAssay (NCI).

The structures appear in SMILES notation. Compounds without any hit were thinned out: in the full panel of roughly 83,000, 20% have a hit.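 The endpoint reported here, percent growth, reads 100 for growth as untreated, 0 for no net growth and -100 for all cells dead.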 Values without a mark were called inactive. Activity calls are given as the source filed them. The calls were made as follows: active = growth percent below 10; inactive = the rest.

Test systems include HCT-15 colon; HT29 colon; SNB-75 CNS; SNB-19 CNS; U251 CNS; PC-3 prostate; SK-MEL-5 melanoma; UACC-62 melanoma; LOX IMVI melanoma; SK-MEL-28 melanoma; SK-MEL-2 melanoma; EKVX NSCLC; SN12C renal; UO-31 renal; TK-10 renal; ACHN renal; A498 renal; CCRF-CEM leukemia; MOLT-4 leukemia; SR leukemia.
Assay in all cases: NCI-60 one-dose screen, 48 h (100 = growth as untreated, 0 = no growth, -100 = all killed)
Common to all, as to settings: 10 µM unless noted

Take `COc1ccc(C(C)c2cc(OC)c(OC)c(OC)c2)cc1` (stereo not given): the growth was 18% in the experiment with HCT-15 colon; 4.2% (active) in the experiment on HT29 colon; 38.2% in the experiment with SNB-75 CNS; 34.1% with SNB-19 CNS; 18% in the experiment with U251 CNS; 24.5% in the experiment with PC-3 prostate. Further, the growth is -31.5% (active) in the experiment with SK-MEL-5 melanoma; 28.1% in the experiment with UACC-62 melanoma; 26.1% in the experiment with LOX IMVI melanoma; 61.1% in the experiment on SK-MEL-28 melanoma; 33.6% in the experiment on SK-MEL-2 melanoma; 35.8% in the experiment with EKVX NSCLC. The growth was 39.1% with SN12C renal; 47.3% in the experiment with UO-31 renal; 67.5% with TK-10 renal; 37% with ACHN renal; 15.7% in the experiment with A498 renal; 18.5% in the experiment on CCRF-CEM leukemia. For the same molecule, the values for the growth in the experiment on MOLT-4 leukemia and with SR leukemia were 9.71% (active) and 13.3%, respectively.

For `Nc1c(C(=O)Nc2ccccn2)sc2nc3c(cc12)CCCC3`, the growth is 27.4% with HCT-15 colon; 21.7% in the experiment with HT29 colon; 38.1% in the experiment with SNB-75 CNS; 45.7% in the experiment on SNB-19 CNS; 33.2% in the experiment on U251 CNS; 64.9% in the experiment on PC-3 prostate. Moreover, the growth was 26.3% in the experiment with SK-MEL-5 melanoma; 41.2% in the experiment with UACC-62 melanoma; 41.5% with LOX IMVI melanoma; 64.8% in the experiment with SK-MEL-28 melanoma; 35.1% in the experiment on SK-MEL-2 melanoma; 55.2% in the experiment on EKVX NSCLC. Moreover, the growth was 50.1% with SN12C renal; 61.6% in the experiment on UO-31 renal; 97.5% in the experiment on TK-10 renal; 69.8% with ACHN renal; 48.3% in the experiment on A498 renal; 36.9% in the experiment with CCRF-CEM leukemia. Further, the values for the growth in the experiment with MOLT-4 leukemia and in the experiment on SR leukemia were 29.8% and 9.84% (active), respectively.

For `CC1CCN(CCCCCOc2ccc3oc4cc(Cl)ccc4c(=O)c3c2)CC1`, the growth with HCT-15 colon was -16.9% (active); in the experiment on HT29 colon it was 5.89% (active); in the experiment on SNB-75 CNS, 74.7%; in the experiment on SNB-19 CNS, 80.9%; in the experiment on U251 CNS, 54.3%; in the experiment on PC-3 prostate it was 64.3%. Moreover, the growth was -72.2% (active) in the experiment on SK-MEL-5 melanoma; -51% (active) with UACC-62 melanoma; -25.6% (active) in the experiment on LOX IMVI melanoma; 57.5% in the experiment on SK-MEL-28 melanoma; 88% in the experiment with SK-MEL-2 melanoma; 83.8% in the experiment with EKVX NSCLC. Besides, the growth in the experiment with SN12C renal was 63.5%; in the experiment with UO-31 renal, 67.7%; in the experiment with TK-10 renal, 78%; in the experiment with ACHN renal, 83.1%; in the experiment with A498 renal, 85.2%; in the experiment on CCRF-CEM leukemia, 65.5%. Moreover, the growth in the experiment on MOLT-4 leukemia is 29.7%; in the experiment on SR leukemia it was 16.5%.

Regarding `CCOC(=O)NCCc1nc2c([nH]1)c(=O)n(C)c(=O)n2C`, the growth is 97.6% in the experiment with HCT-15 colon; 98.5% with HT29 colon; 91% with SNB-75 CNS; 107% in the experiment on SNB-19 CNS; 108% in the experiment on U251 CNS; 91% in the experiment on PC-3 prostate. Also, the growth with SK-MEL-5 melanoma was 102%; in the experiment with UACC-62 melanoma it was 100%; with LOX IMVI melanoma, 94.9%; with SK-MEL-28 melanoma, 102%; with SK-MEL-2 melanoma it was 101%; in the experiment with EKVX NSCLC it was 99.7%. Besides, the growth in the experiment on SN12C renal is 101%; in the experiment on UO-31 renal it was 83.3%; with TK-10 renal, 100%; in the experiment with ACHN renal, 110%; in the experiment with A498 renal, 105%; with CCRF-CEM leukemia, 101%. In addition, the growth in the experiment with MOLT-4 leukemia was 115%; with SR leukemia, 119%.

In the case of `Cc1ccn2c3c(c(C(=O)O)c2c1)C(=O)c1ccccc1C3=O`, the growth in the experiment on HCT-15 colon is 58.8%; in the experiment on HT29 colon it was 39.5%; in the experiment with SNB-75 CNS, 87.8%; in the experiment with SNB-19 CNS, 50.4%; with U251 CNS, 74.9%; with PC-3 prostate, 84.8%. Moreover, the growth in the experiment on SK-MEL-5 melanoma was -98.9% (active); in the experiment with UACC-62 melanoma it was 0.126% (active); with LOX IMVI melanoma, 48.9%; in the experiment with SK-MEL-28 melanoma, 46%; with SK-MEL-2 melanoma it was 68.9%; with EKVX NSCLC, 83%. For the same molecule, the growth in the experiment with SN12C renal is 78.8%; in the experiment on UO-31 renal it was 63.7%; in the experiment with TK-10 renal it was 142%; in the experiment on ACHN renal it was 86.2%; with A498 renal, 89.2%; in the experiment with CCRF-CEM leukemia, 89.5%. Moreover, the growth with MOLT-4 leukemia is 84.8%; in the experiment on SR leukemia it was 80%.

With `Nc1c(C(=O)Nc2ccccc2)sc2nc3c(cc12)CN(C(=O)OCc1ccccc1)CC3`, the growth in the experiment with HCT-15 colon was 37.3%; in the experiment with HT29 colon it was 15.7%; in the experiment on SNB-75 CNS, 49.6%; with SNB-19 CNS, 56.1%; with U251 CNS, 37.8%; with PC-3 prostate, 46%. The growth with SK-MEL-5 melanoma is 36%; in the experiment with UACC-62 melanoma, 43%; in the experiment with LOX IMVI melanoma, 40.8%; with SK-MEL-28 melanoma, 62.3%; with SK-MEL-2 melanoma, 31.8%; in the experiment on EKVX NSCLC, 69.6%. The growth is 66% with SN12C renal; 67.5% in the experiment on UO-31 renal; 98.8% in the experiment on TK-10 renal; 60.2% with ACHN renal; 44.6% with A498 renal; 31.8% with CCRF-CEM leukemia. The growth was 37.8% in the experiment with MOLT-4 leukemia and 25.1% in the experiment on SR leukemia.

On to `O=C1CCC23OC(C(O)c4ccccc4N12)C1C(Br)=NOC13` (stereo not given), for which the growth in the experiment with HCT-15 colon was 97.4%; in the experiment with HT29 colon, 106%; with SNB-75 CNS, 80.8%; in the experiment on SNB-19 CNS, 108%; in the experiment with U251 CNS, 107%; with PC-3 prostate it was 99.2%. Moreover, the growth in the experiment on SK-MEL-5 melanoma was 111%; in the experiment with UACC-62 melanoma, 109%; in the experiment with LOX IMVI melanoma, 99.7%; in the experiment on SK-MEL-28 melanoma, 106%; with SK-MEL-2 melanoma, 108%; with EKVX NSCLC, 99.7%. Moreover, the growth in the experiment with SN12C renal is 90.7%; in the experiment with UO-31 renal, 87.2%; in the experiment with TK-10 renal, 98.5%; with ACHN renal, 104%; in the experiment with A498 renal it was 108%; with CCRF-CEM leukemia, 103%. In addition, the values for the growth in the experiment on MOLT-4 leukemia and with SR leukemia were 103% and 102%, respectively.
